# PubChem BioAssay AID743327 (National Center for Advancing Translational Sciences (NCATS), 2014)
# Unmarked numbers belong to inactive results. The source made the active and inactive calls. Calls follow the shape of the full dose curve. *1 amine or outer side, *2 acyl side, *3 side chain or, on linkers, in order; H or OH if unused. Where a SMILES comes first, the peptide text is derived from it. Bridges are numbered along the chain shown (N, C = ends). Roman numbers before positions name the chains, in order. [ ]: non-standard residue; d: D form. Actinocin(9to1) = Cc1c2oc3c(C)ccc(C(=O)[*:1])c3nc-2c(C(=O)[*:2])c(N)c1=O; NMeV = CN[CH](C(=O)O)C(C)C; Sar = CNCC(=O)O
# Assay: qHTS profiling of Chloroquine Analogs as inhibitors of Plasmodium falciparum (HB3) proliferation
# Settings: P. falciparum HB3 proliferation; series mostly up to 28.7 µM; activity change, negative = inhibition: at the top concentration
# Description: Plasmodium falciparum is a virulent malarial parasite that kills 1-2 million people worldwide each year. Transmitted by mosquitoes, the sporozoite form of the parasite enters the blood stream to infect hepatocytes, where they become merozoites that infect red blood cells (erythrocytes). Within erythrocytes, merozoites begin a […] cycle of growth and division, after which the parasite is released to infect new red blood cells. Gametocytes, which form within erythrocytes as well, circulate in the bloodstream and are ingested by the mosquito, thereby completing the life cycle. To profile malarial isolates for differential chemical responses and to identify inhibitors of malarial growth, an assay that measures P. falciparum growth and replication within erythrocytes was employed. This assay uses a DNA binding fluorescent dye (SYBR Green) to detect parasite DNA following cell lysis. Because mature erythrocytes lack DNA, only Plasmodium-derived DNA is detected.
# The SYBR Green viability assay was adapted from a method described previously (Plouffe et al., 2008). For screening 3 ul culture medium was dispensed into 1536 well black clear bottom plates (Aurora Biotechnologies) using a Multidrop Combi (Thermo Fisher Scientific Inc.), 23 nL compounds in DMSO were added by a pin tool (Kalypsys), and 5 ul of erythrocytes infected with P. falciparum (0.3% parasitemia, 2.5% hematocrit final concentration) were added. The plates were incubated at 37 C in a humidified incubator in 5% CO2 for 72 h, and 2 ul lysis buffer (20 mM Tris HCl, 10 mM EDTA, 0.16% saponin, 1.6% triton X, 10X SYBR Green I supplied as 10,000X […] by Invitrogen) was added to each well. The plates were mixed for 25 sec with gentle shaking and incubated overnight at room temperature in the dark. The following morning, fluorescence intensity at 485(14) nm excitation and 535(25) nm emission wavelengths was measured on an EnVision (Perkin Elmer) plate reader. Plate reads were normalized relative to the control inhibitor (0.29 uM artemisinin) and vehicle (DMSO) wells present on each plate and then corrected by an algorithm using vehicle-only control plates at the beginning and end of the compound plate stack.
Structure (SMILES),Potency,"activity change, negative = inhibition"
CSc1cccc(NC(=O)CC[C@H]2O[C@@H]3O[C@]4(C)CC[C@H]5[C@H](C)CC[C@@H]([C@@H]2C)[C@@]35OO4)c1,18.8 nM (active),–
CN([C@@H](Cc1ccc(OS(=O)(=O)c2cccc3cnccc23)cc1)C(=O)N1CCN(c2ccccc2)CC1)S(=O)(=O)c1cccc2cnccc12,–,-101%
CC(=O)N(O)CCCP(=O)(O)O,266 nM (active),–
C[C@@H]1Cc2c([nH]c3cc(Cl)c(F)cc23)[C@]2(N1)C(=O)Nc1ccc(Cl)cc12,–,155%
CC[C@H]1OC(=O)[C@H](C)[C@@H](O[C@H]2C[C@@](C)(OC)[C@@H](O)[C@H](C)O2)[C@H](C)[C@@H](O[C@@H]2O[C@H](C)C[C@H](N(C)C)[C@@H]2O)[C@](C)(O)C[C@@H](C)CN(C)[C@H](C)[C@@H](O)[C@]1(C)O,9430 nM (active),–
CO[C@H]1O[C@@H]2O[C@@]3(C)CC[C@@H]4[C@@H](C)CC[C@@H]([C@H]1C)[C@@]24OO3,–,126%
Cc1cccc(C)c1NC(=O)C(C)N (stereo not given),–,140% [at 14.2 µM]
C[C@H]1Cc2c([nH]c3cc(Cl)c(F)cc23)[C@@]2(N1)C(=O)Nc1ccc(Cl)cc12,–,-102%
COC(=O)C1C2CC3c4[nH]c5cc(OC)ccc5c4CCN3CC2CC(OC(=O)c2cc(OC)c(OC)c(OC)c2)C1OC (stereo not given),–,188% [at 57.5 µM]
Oc1cc(Cl)ccc1Oc1ccc(Cl)cc1Cl,1880 nM (active),–
CCCCCCCCCCOc1cc2c(=O)c(C(=O)OCC)c[nH]c2cc1OCC,–,-98.7%
CC(CNC1CCCCC1)OC(=O)c1ccccc1 (stereo not given),–,-7.06% [at 14.2 µM]
CNCCC(Oc1ccccc1OC)c1ccccc1 (stereo not given),3350 nM (active),–
CC(C)N=C(N)N=C(N)Nc1ccc(Cl)cc1,29.8 nM (active),–
COc1cccc(CCc2ccccc2OCC(CN(C)C)OC(=O)CCC(=O)O)c1 (stereo not given),2980 nM (active),–
Cc1nc2c(C#N)cccc2n1-c1ccc(C(=O)NC2CC2)s1,23.7 nM (active),–
C[C@H]1[C@@H](OC(=O)CCC(=O)O)O[C@@H]2OC3(C)CC[C@H]4[C@H](C)CC[C@@H]1[C@@]24OO3,3 nM (active),–
O=CN(O)CCCP(=O)(O)O,473 nM (active),–

Structure (SMILES),Potency,"activity change, negative = inhibition"
CCCCN(CCCC)CCC(O)c1cc2c(Cl)cc(Cl)cc2c2cc(C(F)(F)F)ccc12 (stereo not given),5.1 nM (active),–
COc1cc(C=CC(=O)CC(=O)C=Cc2ccc(O)c(OC)c2)ccc1O,–,169%
C=CC(C)=C[C@@]1(C)SC(=O)C(C)=C1O,–,-13.8%
CC[C@@H](C)[C@H]1O[C@]2(CC[C@H]1C)C[C@@H]1C[C@@H](CC=C(C)[C@@H](O[C@H]3C[C@H](OC)[C@@H](O[C@H]4C[C@H](OC)[C@@H](O)[C@H](C)O4)[C@H](C)O3)[C@@H](C)C=CC=C3CO[C@@H]4[C@H](O)C(C)=C[C@@H](C(=O)O1)[C@]34O)O2,–,-102%
C[C@H]1[C@@H](CCC(=O)Nc2ccc(F)cc2)O[C@@H]2O[C@]3(C)CC[C@@H]4[C@H](C)CC[C@@H]1[C@@]24OO3,6.7 nM (active),–
COCC(=O)O[C@]1(CCN(C)CCCc2nc3ccccc3[nH]2)CCc2cc(F)ccc2[C@@H]1C(C)C,1500 nM (active),–
CNC(=O)c1cc(Oc2ccc(NC(=O)Nc3ccc(Cl)c(C(F)(F)F)c3)cc2)ccn1,4210 nM (active),–
"Cc1c2oc3c(C)ccc(C(=O)NC4C(=O)NC(C(C)C)C(=O)N5CCCC5C(=O)N(C)CC(=O)N(C)C(C(C)C)C(=O)OC4C)c3nc-2c(C(=O)NC2C(=O)NC(C(C)C)C(=O)N3CCCC3C(=O)N(C)CC(=O)N(C)C(C(C)C)C(=O)OC2C)c(N)c1=O (stereo not given) (I: TVP[Sar][NMeV] / II: TVP[Sar][NMeV]; ester I:1-I:C, II:1-II:C; linker I:N-II:N via Actinocin(9to1); configuration not given here)",–,-100%
C[C@H](N)CN1CCc2ccc(Br)cc21,1500 nM (active),–
C[C@@H]1CCC2[C@@H](C)[C@@H](O)O[C@@H]3O[C@@]4(C)CC[C@@H]1[C@@]23OO4 (stereo not given in full),–,-100%
CCN(CC)CCCC(C)Nc1ccnc2cc(Cl)ccc12 (stereo not given),–,-99.7%
COc1cc2c(cc1C(F)(F)F)N(C(=O)Nc1cc(F)cc(-c3cccnc3)c1)CC2,3350 nM (active),–
C=Cc1c(C)c2cc3nc(cc4[nH]c(cc5nc(cc1[nH]2)C(C)=C5CCC(=O)OC)c(CCC(=O)O)c4C)[C@@]1(C)C3=CC=C(C(=O)OC)[C@H]1C(=O)OC,–,-98.4% [at 14.2 µM]
CC(C)(C)c1cc(O)c(CN)c(C(C)(C)C)c1,150 nM (active),–
CCc1nc(N)nc(N)c1-c1ccc(Cl)cc1,–,-100%
CN1CC[C@H](CN2c3ccccc3Sc3ccccc32)C1,10600 nM (active),–
O=C(O)c1cn(C2CC2)c2cc(N3CCNCC3)c(F)cc2c1=O,–,-16.3%
